DAX1 inh-1: blocks DAX1 repression of SF-1 activated StAR promoter; HEK293T StAR-luciferase reporter, SF-1/DAX-1 repression relief; 370,000 compounds, 1.1% hits; inhibition, % at 6.8 µM; AID 652010;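 active means inhibition above the mean over all tested compounds plus 3 SD, cut at about 3.6% in these data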;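 further: 0% = DAX-1 cells with DMSO and 100% = cells lacking DAX-1 with DMSO; higher inhibition means more luminescence from relief of DAX-1 repression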
FXN GAA850 act: activators of GAA850 frataxin (FXN) promoter; activation, % at 6 µM; 360,000 compounds, 0.56% hits; HEK293 lucGAA850 FXN promoter luciferase reporter, 24 h; percent of 10 µM SAHA response;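 active means activation above the average of all compounds screened plus 3 SD, cutoff fixed separately per campaign, cut at about 7.5% in these data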;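 further: 0% = DMSO wells and 100% = 10 µM SAHA wells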
hcDAF12 agonist: activators of H. contortus DAF-12 nuclear receptor | 370,000 compounds, 1.4% hits | AID 652067 | activation, % at 6.8 µM | HEK293 hcDAF-12 lit1-tk-luc reporter, luminescence; 0% DMSO, 100% Δ7-dafachronic acid;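 active means activation above the mean of all tested compounds plus 3 SD, cut at about 5.5% in these data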;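 further: 100% = response to 3 µM Δ7-dafachronic acid high control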
ssDAF12 agonist: activators of S. stercoralis DAF-12 nuclear receptor | HEK293 ssDAF-12/GRIP1 lit1-tk-luc reporter, luminescence; % of 3 µM dafachronic acid response | activation, % at 6.8 µM | 370,000 compounds, 1% hits | AID 652126;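 active means activation above the mean over all tested compounds plus 3 SD, cut at about 0.9% in these data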;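 further: 0% = DMSO-only wells and 100% = 3 µM delta7-dafachronic acid wells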
DAX1 inh-2: inhibitors of human orphan nuclear receptor DAX1 (NR0B1); P51843; HEK293 Gal4-DAX1 luciferase reporter, luminescence; inhibition, % at 6.75 µM; 340,000 compounds, 0.99% hits;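 active means inhibition above the mean over all tested compounds plus 3 SD, cut at about 4.2% in these data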;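 further: 0% = DAX1-transfected cells with DMSO and 100% = empty-vector control cells with DMSO; inhibition shows as a rise in luminescence from relieved DAX1 repression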
Target sequence (P51843 207-470 limits assumed): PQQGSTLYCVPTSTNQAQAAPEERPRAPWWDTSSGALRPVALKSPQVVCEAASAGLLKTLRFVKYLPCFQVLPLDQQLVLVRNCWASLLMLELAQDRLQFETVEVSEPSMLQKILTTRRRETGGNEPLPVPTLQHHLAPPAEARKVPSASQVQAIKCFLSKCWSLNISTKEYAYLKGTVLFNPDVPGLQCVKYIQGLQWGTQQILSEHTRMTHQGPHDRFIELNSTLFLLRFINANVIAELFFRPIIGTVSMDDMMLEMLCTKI
hgDAF12 agonist: activates the H. glycines DAF-12 receptor ligand-binding domain | activation, % at 6.8 µM | 370,000 compounds, 1.8% hits | HEK293 GAL4-hgDAF12 UAS-luciferase reporter, agonist luminescence; normalized to butyrate control;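 active means activation above a cutoff set at the mean of all screened compounds plus 3 SD, cut at about 10% in these data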;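 further: 0% = DMSO wells and 100% = sodium butyrate wells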
An asterisk follows results filed as active; · = no result given. Rows were chosen to be rich in hits. Some 4.5% of all compounds tested hit in one or more screens of this group.

SMILES	DAX1 inh-1	FXN GAA850 act	hcDAF12 agonist	ssDAF12 agonist	DAX1 inh-2	hgDAF12 agonist
O=c1[nH]c(=O)n([C@H]2C[C@H](O)[C@@H](CO)O2)cc1F	-5	-9	-2	-1	-3	-8
O=C(NC(Cc1c[nH]c2ccccc12)C(=O)O)/C(=C/c1ccc(F)cc1)NC(=O)c1ccccc1 (stereo unspecified)	0	1	5	0.9*	2	2
CC(C)c1ccc(Nc2nnc(SCC(=O)NCC3CCCO3)s2)cc1 (stereo unspecified)	1	0	0	-1	1	12*
COC(/C=C/Nc1ccc(C)cc1)=C(C#N)C#N	0	1	5.6*	0	0	0
CCOC(=O)c1sc(-c2ccc(Cl)cc2)nc1O	-1	-1	0	0	2	-2
COc1cc(/C=N/OCC(=O)NC2CCCCC2C)ccc1OCc1ccc(Cl)cc1 (stereo unspecified)	4.2*	1	2	0	3	11*
O=C(CSc1ncccn1)NCc1cccc(Cl)c1	0	2	4	-1	1	12*
Cc1nn(-c2ccccc2)c(Cl)c1/C=N/NC(=O)c1ccco1	2	3	1	-1	2	12*
COC(=O)[C@]12C[C@H](CC(=O)NCc3ccc(C)o3)C(=O)N(Cc3ccc(Cl)cc3Cl)C1=C[C@H](C(C)(C)C)O[C@@H]2C	-1	·	-2	-1	·	1
O=C(/C=C/c1ccc(Cl)cc1)Nc1ccc(N2CCCCC2)cc1	0	-1	-1	-1	0	-1
CCOc1ccc(S(=O)(=O)/N=C(/Nc2ccc(OC)cc2)c2ccccc2)cc1	-1	2	0	-1	0	2
Clc1ccc(OCCN2CCCCC2)cc1Cl	0	1	1	-1	1	-1
COc1cccc(C(=O)Nc2ccc(N(C)C)cc2)c1OC	3	3	2	0	1	12*
CCN(CC)C(=O)c1ccc(C(CCOC(=O)Oc2ccccc2)c2ccc(OC)cc2)cc1 (stereo unspecified)	-1	·	0	-1	·	0
CCNC(=S)NNC(=O)c1csc(CC)c1	0	3	-1	-1	7.0*	6
Cc1cc2ncc(C(=O)N=CN(C)C)cn2n1	2	-1	0	-1	0	1
COc1ccc(NC(=S)NC(=O)/C=C/c2ccccc2)cc1	0	0	-2	-2	-1	-2
COc1ccc(-n2c(SCC(=O)Nc3cc(C)on3)nc3c([nH]c4ccccc43)c2=O)cc1	3	-2	3	1.1*	0	4
CCOc1ccccc1C=NN=Cc1ccccc1O	0	4	0	1.1*	6.8*	-1
CCOC(=O)CSc1nnc2c3ccccc3n(C)c2n1	0	0	-1	-1	-1	1
COC(=O)C1=C(C)N(Cc2ccccc2C(F)(F)F)C(=NCc2ccccc2)NC1c1ccc(F)cc1 (stereo unspecified)	0	·	0	-1	·	2
O=C(NCc1ccccc1)c1cccnc1	0	3	-1	-1	0	0
CC(/C=C/c1ccccc1F)=N\NC(=O)c1cccc(F)c1	3	-2	0	-1	2	12*
CN(C)c1ccc(/C=N\Nc2ccccn2)cc1	2	5	4	0	6.2*	9
COc1ccc(-c2cc(-c3nnc(SCc4cccc5ccccc45)n3N)[nH]n2)cc1	-1	·	-6	-2	·	0
SMILES	DAX1 inh-1	FXN GAA850 act	hcDAF12 agonist	ssDAF12 agonist	DAX1 inh-2	hgDAF12 agonist
CC(C)(C)S(=O)(=O)N1Cc2ccc(CO)cc2[C@H]1CCO	-1	1	0	-1	0	-1
CC(C)(C)C(=O)Nc1ccc(C(=O)OC2CCCCC2)cc1	·	10*	·	·	1	·
Cc1noc(C(=O)Nc2cccc(Cl)c2)c1Cl	0	3	3	1	3	6
Cc1ccc(OCCC(=O)NNC(=O)c2cc(C)oc2C)cc1	0	0	2	-1	4.4*	2
O=C(O)c1ccc(N2CCCCC2)cc1	0	-2	-1	-2	2	0
C(=N\Nc1ncnc2sc3c(c12)CCC3)/c1cccs1	1	13*	2	-1	0	0
COC(=O)CNC(=O)COC(=O)/C=C/c1ccccc1[N+](=O)[O-]	-1	-2	4	2.0*	3	3
CC(OC(=O)c1cc(O)c2ccccc2c1O)C(=O)Nc1ccc(C(N)=O)cc1 (stereo unspecified)	-2	1	4	1.4*	1	1
COC(=O)C1=C(C)N(C)C(=NCc2ccccc2C(F)(F)F)NC1c1cccc(F)c1 (stereo unspecified)	-1	·	2	-2	·	2
O=C(O)CCCCC1SCC2NC(=O)NC21 (stereo unspecified)	1	-1	0	-2	5.8*	-1
O=C(COc1nncc2ccccc12)Nc1ccc(F)c(F)c1	0	0	0	-2	5.7*	-3
O=C(O)C1C2C=CC(C2)C1C(=O)N1CCc2ccccc21 (stereo unspecified)	-1	-3	5.6*	0	2	3
COc1ccc(/C=C/C(=O)NCCc2nc3ccccc3[nH]2)cc1	-1	1	1	1.1*	·	2
CCOC(=O)C1CCN(C(=O)C(C)Sc2ccc(Cl)cc2)CC1 (stereo unspecified)	0	2	-1	-1	4.7*	3
C(#CC1=CCCCC1)CNCC1CC1	0	·	-1	-1	·	6
COc1ccc(CSc2nnc(C)s2)cc1F	2	3	1	0	0	11*
COc1ccc2nc(NNC(=O)COc3ccccc3)sc2c1	1	1	5	0	1	1
Cc1n[nH]c(=S)n1/N=C/c1ccc(OCc2ccc(Cl)cc2)cc1	1	0	2	-1	3	13*
Cn1cc([C@]2(O)C(=O)Nc3c(F)cccc32)c2ccccc21	0	·	2	0	·	-2
CCN(CC)C(=O)C(=O)N/N=C/c1ccc(F)cc1	0	0	-2	-2	0	0
O=C1CC(/C=C/c2cccnc2)=Nc2ccccc2N1	0	2	0	-1	2	2
